ABCB6 inh MLPCN: ABCB6 transporter inhibitors, primary screen, K562-ABCB6 cells, flow cytometry, MLPCN library. ATP-binding cassette sub-family B member 6 (Homo sapiens), Q9NP58. K562-ABCB6 porphyrin accumulation, 1 h; stronger effect = lower value. fluorescence ratio to DMSO, % at 10 µM. 360,000 tested, 0.19% active. AID 602162, 2011;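 active = fluorescence ratio to DMSO below 75%, the collection mean minus 3 SD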;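 also: signal is porphyrin accumulated inside mitochondria; 100% equals median channel fluorescence of DMSO control wells; lower ratio means ABCB6 inhibition with less porphyrin fluorescence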
Target sequence (Q9NP58 whole entry, looked up): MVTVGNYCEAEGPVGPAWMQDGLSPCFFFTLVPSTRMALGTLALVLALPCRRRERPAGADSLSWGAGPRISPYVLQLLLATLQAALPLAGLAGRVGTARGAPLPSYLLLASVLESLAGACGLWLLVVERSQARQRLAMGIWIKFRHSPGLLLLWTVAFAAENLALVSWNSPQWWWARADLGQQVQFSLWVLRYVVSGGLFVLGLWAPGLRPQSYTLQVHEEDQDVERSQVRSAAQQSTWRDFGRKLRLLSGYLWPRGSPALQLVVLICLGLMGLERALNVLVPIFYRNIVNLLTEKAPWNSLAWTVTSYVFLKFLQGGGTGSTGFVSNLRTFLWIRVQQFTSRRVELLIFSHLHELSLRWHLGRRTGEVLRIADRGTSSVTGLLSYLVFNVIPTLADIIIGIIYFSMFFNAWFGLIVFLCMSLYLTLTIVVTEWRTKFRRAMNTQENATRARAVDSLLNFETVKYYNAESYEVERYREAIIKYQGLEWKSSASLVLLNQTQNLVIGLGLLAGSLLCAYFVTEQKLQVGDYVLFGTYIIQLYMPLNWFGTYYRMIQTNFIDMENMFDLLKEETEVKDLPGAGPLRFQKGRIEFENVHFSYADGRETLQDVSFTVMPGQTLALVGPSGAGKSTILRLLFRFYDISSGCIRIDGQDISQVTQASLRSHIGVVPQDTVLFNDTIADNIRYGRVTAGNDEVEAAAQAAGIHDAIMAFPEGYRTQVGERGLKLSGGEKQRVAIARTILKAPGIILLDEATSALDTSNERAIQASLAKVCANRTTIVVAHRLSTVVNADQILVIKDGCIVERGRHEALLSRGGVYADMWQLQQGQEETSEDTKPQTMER
CRFR2-BP antag: antagonists of CRF-BP/CRF-R2 complex, primary screen, cell-based, HEK293, calcium dye fluorescence, uHTS; 350,000 tested, 0.59% active; CRF-induced calcium fluorescence; inhibition, % at 11.8 µM;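 active = inhibition of the ligand-induced calcium signal above about 50% at the single tested concentration, limit read from the data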
MEKK2 mut-MEK5: MEK5 binding signal on mutant MEKK2 PB1, primary screen, biochemical, multiplex bead flow cytometry, Alexa488-MEK5. percent response, % at 10 µM. Alexa488-MEK5 binding to MEKK2 mutant. 290,000 tested, 0.35% active; in the data active = percent response above about 24%, passing the limit was not always enough
CRFR2-BP ag: agonists of CRF-BP/CRF-R2 complex, primary screen, cell-based, HEK293, calcium dye fluorescence, uHTS; CRF-binding protein / CRF receptor 2 complex (human); calcium dye fluorescence (FLIPR); percent of saturating CRF peptide response; 350,000 tested, 0.46% active; activation, % at 13.2 µM;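 active = activation of at least 50%, plus an integration ratio under a set limit after plate pattern correction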;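 also: plate controls were neutral control wells without compound for no effect and CRF at EC100 for full effect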
MEKK3 PB1 HTS: modulators of MEKK3-MEK5 PB1 binding, primary screen, biochemical, wildtype MEKK3, multiplex bead flow cytometry, Alexa488-MEK5; bead-based flow cytometry, Alexa488-MEK5 binding to MEKK3; actives lie on both sides; 0 = blocked by unlabeled MEK5, 100 = vehicle; binding response (% of control), % at 10 µM; 290,000 tested, 1.4% active; AID 1529, 2009;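 active = binding response more than 3 SD above or below the average of its plate-row segment, actives on both sides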;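 also: Alexa488 bead fluorescence after subtracting the streptavidin-only scavenger bead signal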
MEKK2wt PB1 HTS: modulators of MEK5 binding to wildtype MEKK2, primary screen, biochemical, multiplex bead flow cytometry, Alexa488-MEK5. Mitogen-activated protein kinase kinase kinase 2 (Homo sapiens), Q9Y2U5. Alexa488-MEK5 binding to MEKK2 WT; actives lie on both sides. binding response (% of control), % at 10 µM. 290,000 tested, 1.1% active; in the data active = binding response below about 67% or above about 130%
MEKK2wt confirm: modulators of MEK5 binding to wildtype MEKK2, confirmation, biochemical, single concentration, multiplex bead flow cytometry. shares compounds with MEKK3 PB1 HTS. 5,900 tested, 2.4% active. Alexa488-MEK5 binding to MEKK2 WT; actives lie on both sides. binding response (% of control), % at 10 µM. AID 1892, 2009; in the data active = binding response below about 16% or above about 210%; inactive = in between
MEKK2mut-MEK5: mutant MEKK2 PB1-MEK5 binding signal retest – biochemical, single concentration, multiplex bead flow cytometry, confirmation. Alexa488-MEK5 binding to MEKK2 mutant. 5,900 tested, 2% active. percent response, % at 10 µM. AID 1893, 2009. shares compounds with MEKK3 PB1 HTS; in the data active = percent response mostly above about 71%, no sharp cut-off; inactive = mostly below about 38%;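 also: higher means compound restores mutant binding toward wildtype level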
MEKK3-MEK5 inh: MEKK3 wild-type PB1 binding to MEK5, inhibitors, confirmation, biochemical, bead multiplex flow cytometry, single concentration, wildtype. shares compounds with MEKK3 PB1 HTS. Alexa488-MEK5 binding to MEKK3; stronger effect = lower value. binding response (% of control), % at 10 µM. 5,900 tested, 1.8% active. AID 1894, 2009;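 active = binding response below 72% of control, or above a set upper limit, though filed actives all read lower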;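 also: 100% = DMSO only wells and 0% = binding blocked by excess unlabeled MEK5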
* marks the source's active call; other numbers are inactive results; / = not tested or not shown; [ ] = another dose, or the depositor's remark. This is a sample that favours compounds with a hit; in the whole collection about 2.9% have one here.

SMILES	ABCB6 inh MLPCN	CRFR2-BP antag	MEKK2 mut-MEK5	CRFR2-BP ag	MEKK3 PB1 HTS	MEKK2wt PB1 HTS	MEKK2wt confirm	MEKK2mut-MEK5	MEKK3-MEK5 inh
COCCCn1c(SCC(=O)Nc2ccc(C(C)=O)cc2)nc2ccccc2c1=O	100	22	-19	-2	39*[inhibitor]	48	105	3	102
COc1ccc(C(=O)N2CCOCC2)cc1Br	92	-7	7	0	125*	121	93	-3	96
Cc1ccc(-n2nnnc2CNC(=O)C2CC(=O)N(c3ccc(F)cc3)C2)cc1C (stereo not given)	90	-2	/	0	/	/	/	/	/
Cc1noc(C)c1S(=O)(=O)N(CC(=O)NC(C)c1ccccc1)c1ccc(C(C)C)cc1 (stereo not given)	100	0	3	2	97	93	/	/	/
CCCc1nnc(SCC(=O)NC2CCCC2)n1CCOC	95	5	5	0	102	101	/	/	/
Cc1nc(N2CCN(c3ccccc3O)CC2)c2c(-c3ccccc3)csc2n1	102	1	-1	1	100	100	/	/	/
O=C(CSc1nc2c(sc3ccccc32)c(=O)n1CCCN1CCCC1)NCc1ccccc1	108	-21	4	11	101	113	/	/	/
Cc1ccc(NS(=O)(=O)c2cccc(C(=O)N/N=C/c3ccc4c(c3)OCCO4)c2)c(C)c1	95	-9	0	1	129*	110	97	-3	98
COc1ccc(NS(=O)(=O)c2ccc3oc(SC(C)C(N)=O)nc3c2)cc1 (stereo not given)	94	-52	12	1	102	100	/	/	/
COc1cccc2sc(N(CCCN(C)C)C(=O)COc3ccc(Cl)cc3)nc12	96	-35	9	4	105	168*	151	35	103
COc1cc(NC(=O)C2CCCN(c3ncccn3)C2)cc(OC)c1 (stereo not given)	100	-6	-1	-1	63*[inhibitor]	86	85	-10	87
Cc1ccc(C#N)c(SCc2ccccc2F)n1	99	8	-14	1	49*[inhibitor]	59	104	0	102
Brc1ccc(-n2c(SCc3nc4ccccc4[nH]3)nnc2-c2ccncc2)cc1	105	1	0	1	150*	108	102	2	100
CC(=O)c1ccc(N(C(=O)Cn2nnc3ccccc32)C(C(=O)NCc2ccccc2)c2ccccn2)cc1 (stereo not given)	106	0	4	-5	117	107	/	/	/
OC(COc1ccccc1)CN1CCN(C(c2ccccc2)c2ccccc2)CC1 (stereo not given)	98	-19	23	0	114	131	/	/	/
COc1ccc(NC(=S)N2CCCC2)cc1	98	16	-1	-2	59*[inhibitor]	91	99	-5	93
CCCCCCCCCn1c2c(c(=N)c3c1CCC3)CCCC2	104	-102	45	14	110	177*	134	16	102
COCc1cc(C)nc(OCC(=O)N/N=C/c2ccccc2O)c1C#N	101	-21	188*	2	92	85	98	0	99
CC1Cc2ccccc2N1C(=O)CO/N=C/c1ccccc1OC(F)F (stereo not given)	96	13	0	1	10*[inhibitor]	98	101	0	102
O=C(NNC(=S)Nc1cccc(C(F)(F)F)c1)c1ccccc1Cl	96	33	1	21	66*[inhibitor]	91	103	4	100
COC(=O)c1ccc(NC(=O)CN2CCC(NC(=O)c3ccccc3F)CC2)cc1	93	-19	/	-1	/	/	/	/	/
O=C(O)CC1(CC(=O)Nc2cc(F)ccc2Cl)CCCCC1	100	2	28	0	134*	131	97	-2	99
CCN(c1ccc(NC(=O)COC(=O)C2CCN(c3ccc(C(F)(F)F)cn3)CC2)cc1)C(C)C	98	13	/	-1	/	/	/	/	/
Cc1ccc(NS(=O)(=O)c2cccc(C(=O)N(C)Cc3cccs3)c2)cc1	85	3	/	0	/	/	/	/	/
Nc1ccc(Oc2ccc(Br)cc2)cc1	98	2	-1	-1	72*[inhibitor]	97	104	4	103
SMILES	ABCB6 inh MLPCN	CRFR2-BP antag	MEKK2 mut-MEK5	CRFR2-BP ag	MEKK3 PB1 HTS	MEKK2wt PB1 HTS	MEKK2wt confirm	MEKK2mut-MEK5	MEKK3-MEK5 inh
CCN(c1ccccc1)S(=O)(=O)c1ccc(C(=O)N(CCCN(C)C)c2nc3c(C)cccc3s2)cc1	100	-24	20	18	103	154*	166	31	110
Cc1cc(-c2ccccc2)n(-c2ccc(C(=O)NC(C)C)cc2)n1	104	-3	4	0	107	112	/	/	/
CC(C)C[C@H](NC(=O)N1CCCCCC1)C(=O)O	95	-2	7	0	103	99	/	/	/
COc1cccc(-c2cc3nc(C)c(C)c(N4CCN(C(=O)c5ccoc5)CC4)n3n2)c1	100	-6	/	0	/	/	/	/	/
CC1=Nc2ccccc2/C1=C\c1nc(-c2ccc(F)cc2)oc1O	101	-70	-10	36	9.0*[inhibitor]	7.0*	94	-3	99
CC(=O)N1CCN(C(c2ccccc2)c2ccccc2)CC1	/	7	-5	-1	76	83	/	/	/
COc1ccc(NC(=O)Nc2cccc3c2O[C@H](CN(C)S(=O)(=O)c2c(C)noc2C)[C@@H](C)CN([C@H](C)CO)C3=O)cc1	99	2	/	-2	/	/	/	/	/
O=c1oc2ccc(Cl)cc2nc1/C=C(\O)c1cccs1	97	-13	-1	11	100	94	/	/	/
Cc1c(CCO)c(=O)[nH]n1S(=O)(=O)c1ccc([N+](=O)[O-])cc1	99	15	8	0	105	109	/	/	/
Cc1cccc(Nc2nnc(SC(C)C(=O)NC3CC3)s2)c1 (stereo not given)	94	-6	/	0	/	/	/	/	/
O=C(CSc1ncn[nH]1)c1ccc2c(c1)OCCO2	98	12	-7	0	77*[inhibitor]	87	106	4	105
